Source: PubChem
AI-2 QS mod: Vibrio harveyi AI-2 quorum sensing modulation; activity change, % at 7.5 µM; actives 0.4% (n = 300,000); Vibrio harveyi JMH597 AI-2 luminescence/OD600 ratio, 9 h; stronger effect = lower value; strain lacks LuxN and CqsS sensors; 0 = neutral-control median; in the data active = activity change below about -75%, passing the limit was not always enough; inconclusive = no clear call, values can overlap the other calls;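 note: luminescence divided by OD600 gain over 9 h not by final OD600 alone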
HIF act: HIF pathway transcriptional activation. activation, % at 7.5 µM (by protocol). actives 0.32% (n = 300,000). U2OS HRE-luciferase reporter, luminescence; normalized: DMSO 0%, desferrioxamine 100%;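 active = mean activation of at least 10% of the iron chelator positive control signal, with at least half of replicates also reaching 10%; inconclusive = mean and replicate majority disagree about reaching 10%; inactive = mean and most replicates under 10%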
CHT block: inhibitors of human choline transporter CHT. Q9GZV3. B-score at 10 µM. CHT-expressing cells, membrane potential dye, choline response; stronger effect = lower value. actives 0.86% (n = 310,000);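 active = B-score over 3 SD under the library average, and starting fluorescence ratio not unusually high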;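 note: choline stimulus applied at its EC90 after an EC20 pre-addition; B-score computed on integrated fluorescence ratio after choline addition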
CHT PAM: allosteric activators of human choline transporter CHT; Q9GZV3; CHT-expressing cells, membrane potential dye, choline EC20; stronger effect = higher value; LV-AA mutant CHT in HEK293 cells; B-score at 10 µM; actives 0.49% (n = 310,000); AID 488977;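 active = initial fluorescence not abnormally high and integrated response B-score, plate-corrected, over 3 SD above library mean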
VLA-4 inh: inhibition in a human VLA-4 binding assay; inhibition, % (about 7 µM as worked out from the volumes in the protocol); AID 2557; actives 0.2% (n = 330,000); VLA-4 expressing cells, ligand binding flow cytometry; P13612; in the data active = inhibition above about 50%
Target sequence (P13612 whole entry, looked up): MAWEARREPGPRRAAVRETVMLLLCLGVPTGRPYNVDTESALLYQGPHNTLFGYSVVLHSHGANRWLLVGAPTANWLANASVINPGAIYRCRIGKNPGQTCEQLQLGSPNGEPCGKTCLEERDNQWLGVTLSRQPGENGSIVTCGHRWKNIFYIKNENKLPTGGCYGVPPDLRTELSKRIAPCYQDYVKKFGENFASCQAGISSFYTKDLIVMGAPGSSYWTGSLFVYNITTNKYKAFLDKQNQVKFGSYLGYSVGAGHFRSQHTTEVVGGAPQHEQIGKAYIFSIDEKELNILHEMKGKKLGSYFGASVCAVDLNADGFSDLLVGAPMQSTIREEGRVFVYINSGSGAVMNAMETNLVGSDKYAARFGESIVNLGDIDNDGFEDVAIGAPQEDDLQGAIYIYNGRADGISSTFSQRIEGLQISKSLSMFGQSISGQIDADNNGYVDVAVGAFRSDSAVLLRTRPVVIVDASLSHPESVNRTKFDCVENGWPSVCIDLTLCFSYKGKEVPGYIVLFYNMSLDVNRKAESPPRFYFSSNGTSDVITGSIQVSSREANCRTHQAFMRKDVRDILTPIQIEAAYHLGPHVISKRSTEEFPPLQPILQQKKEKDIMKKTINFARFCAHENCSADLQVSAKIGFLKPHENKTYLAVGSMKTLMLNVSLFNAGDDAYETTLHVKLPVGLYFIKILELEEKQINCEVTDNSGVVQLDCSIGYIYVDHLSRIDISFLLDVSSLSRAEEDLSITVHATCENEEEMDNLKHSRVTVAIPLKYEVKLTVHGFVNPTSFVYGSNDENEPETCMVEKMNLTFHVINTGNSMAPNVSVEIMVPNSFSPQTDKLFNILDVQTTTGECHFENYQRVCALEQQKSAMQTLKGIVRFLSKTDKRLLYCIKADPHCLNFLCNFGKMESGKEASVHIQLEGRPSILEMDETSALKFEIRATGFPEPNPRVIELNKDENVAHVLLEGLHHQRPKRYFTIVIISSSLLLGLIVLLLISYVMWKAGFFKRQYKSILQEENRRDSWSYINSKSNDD
Platelet DG rel: platelet dense granule release activity | inhibition, %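 (compounds screened at 7.5 µM in platelet-rich plasma)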 | AID 1663 | actives 0.22% (n = 300,000) | human platelet-rich plasma, SFLLRN dense granule ATP release, luminescence;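 active = mean replicate score, as percent of positive control, at or above 50; inconclusive = mean below 50 but at least one replicate at or above 50; inactive = mean and every replicate below 50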
CHT block conf: human CHT inhibition, confirmatory screen | shares compounds with CHT block | CHT-expressing cells, choline membrane potential dye; LV-to-AA substituted CHT, HEK293 cells | CHT activity remaining % of control (stronger effect = lower value), % at 10 µM | actives 70% (n = 2,400) | AID 493221;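 active = choline transporter activity left, mean of duplicates at 10 µM, below buffer-only control mean minus 3 SD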;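 note: depolarization triggered by choline at its EC90 following an EC20 pre-addition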
HEK293 MPD ctr: activity in parental HEK293 cells lacking CHT. shares compounds with CHT block. membrane potential dye, choline response; active = decrease or increase beyond buffer ±3SD. membrane potential ratio readout (active if shifted either direction beyond buffer ±3SD; no single direction) at 10 µM. actives 4% (n = 2,400);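 note: parental cells lack the transporter so any hit is non-specific; ratio is peak minus trough fluorescence over baseline after EC90 choline challenge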
Hits are given with their value; n = inactive; u = inconclusive; x = no result given. Hits are enriched below; roughly 2.2% of the tested compounds scored in any of these assays.

SMILES | AI-2 QS mod | HIF act | CHT block | CHT PAM | VLA-4 inh | Platelet DG rel | CHT block conf | HEK293 MPD ctr
Cc1ccc(C#CC[N+]2(C)CCCCC2)cc1 | n | n | -6 | n | n | n | 43% | n
CCn1c(SCc2nc(-c3ccc(OC)c(OC)c3)no2)nnc1-c1cccs1 | n | n | -8.64 | n | n | n | 41.7% | n
CCOc1ccc(C(=O)N2CCC3(CC2)NCCc2[nH]cnc23)cc1 | n | n | n | n | n | n | x | x
Cc1ccc(C(=O)N/C(=C\c2ccco2)C(=O)NCCN2CCOCC2)cc1 | n | n | n | n | n | n | x | x
Cc1c(C)n(O)c2ccc3nonc3c12 | n | n | -6.8 | n | n | n | 6.2% | n
O=C(CSc1ccc2c(c1)OCCO2)Nc1ccc(N2CCOCC2)cc1 | n | n | n | n | n | n | x | x
Cc1cc(NC(=O)CCC(=O)N(Cc2ccco2)C2(C(=O)NC3CCCCC3)CCCCC2)no1 | n | n | n | n | n | n | x | x
Cc1ccc(-n2nc3c(=O)n(C(C)C(=O)NCCCc4ccccc4)nc(C)c3c2C)cc1 (stereo not drawn) | n | n | -5 | n | n | n | n | n
Cc1ccc(Oc2ccc(NC(=O)Cn3ccsc3=N)cc2)cc1 | n | n | -7.9 | n | n | n | 16.5% | n
O=C1C2C(C(=O)N1/N=C/c1cc(Br)cc([N+](=O)[O-])c1O)C1C=CC2C12CC2 (stereo not drawn) | n | n | -7.57 | n | n | n | 43.4% | n
CN(c1ccccc1)S(=O)(=O)c1cccc(NC(=O)c2nn(C)c(=O)c3ccccc23)c1 | x | x | x | x | n | x | x | x
O=C(CCC(=O)N1CCOc2ccc(Cl)cc21)NCc1ccccc1 | n | n | -6.3 | n | n | n | n | n
Cc1ccc2[nH]c3c(c2c1)CN(C(=O)CN1CCN(Cc2ccc4c(c2)OCO4)CC1)CC3 | n | n | -5.63 | n | n | n | 38.0% | n
COc1ccccc1OCc1ccc(C(=O)N2N=C(C(F)F)CC2(O)C(F)F)o1 (stereo not drawn) | n | n | -5.17 | n | n | n | n | n
C#CC[N+]1(CC#Cc2ccc(C)cc2)CCCCC1 | n | n | -7 | n | n | n | 43% | n
Cc1ccc(S(=O)(=O)NC(Cc2ccccc2)C(=O)O)cc1C (stereo not drawn) | n | n | n | n | n | n | x | x
CCCc1cc2c(=O)c(-c3ccccn3)c(C)oc2cc1O | n | n | -12 | n | n | n | 9.4% | n
CCOC(=O)c1c(NC(=O)CCN2C(=O)c3cccc([N+](=O)[O-])c3C2=O)sc(C(=O)OC(C)C)c1C | n | n | -7.49 | n | n | n | 70.5% | n
Cn1c(Cl)nc2ccccc21 | n | n | n | n | n | n | x | x
CCOC(=O)N1CCN(C(=O)c2ccc3nc(N4CCC(C)CC4)sc3c2)CC1 | n | n | -7.2 | n | n | n | 69% | n
Oc1c(Br)cc(Br)cc1C=Nc1ccc2[nH]ncc2c1 | n | n | -5.6 | n | n | n | 65% | n
O=[N+]([O-])c1ccc2nc(-c3ccc(Cl)cc3)n(OCc3ccccc3)c2c1 | n | n | n | n | n | n | x | x
c1cn(C23CC4CC(CC(C4)C2)C3)cn1 | n | n | -13.6 | n | n | n | -3.7% | n
COC(=O)c1ccc(-c2noc(CN(C)CC3CCCCO3)n2)cc1 (stereo not drawn) | n | n | n | n | n | n | x | x
CCS(=O)(=O)N1CCC(C(=O)NCc2ccc(OC)cc2OC)CC1 | n | n | n | n | n | n | x | x
CCN(CC)P(=O)(Nc1ccc(C)cc1Br)c1ccc(N(C)C)cc1NC(=O)c1ccco1 (stereo not drawn) | n | n | n | n | n | n | x | x
Cc1ccc(NS(=O)(=O)c2cccc(C(=O)NCC(c3ccco3)N3CCCCC3)c2)cc1 (stereo not drawn) | n | n | -13.2 | n | n | n | 2.4% | n
Cc1cc(C)nc(NS(=O)(=O)c2ccc(CC(C)C)cc2)c1 | n | n | n | n | n | n | x | x
